In all, about 69,000 compounds went through this assay and about 8,600 (12%) showed an effect of 50% or more. Only a selection was taken, and strong results are over-represented in it overall.

This experiment has as its system Plasmodium berghei. Nature of the experiment: Screen against P. berghei liver stage (PbLuc), transformed with Luciferase, at 10uM. It is filed as functional, HepG2. The conditions noted are these: tested at 10 uM.
For the molecule `CC(C)CC(=O)N1CC[C@@H]2[C@H](CC1)N(Cc1cccnc1)CCS2(=O)=O`, the INHIBITION amounted to 20.4%.
As for `COc1cccc(CNCCNS(=O)(=O)Cc2ccccc2)c1`, the INHIBITION came out at 30.2%.
The result for `COc1ncccc1CN1Cc2nccn2CC(Cn2cccn2)C1` (stereo not drawn) reads 24.9%.
As to `Cc1cc(C2CCCCN2C(=O)CN2C(=O)OC(C)(C)C2=O)no1` (stereo not drawn), the INHIBITION is 47.2%.
As for `NC(=O)C1CCN(C(=O)c2ccn(-c3cccc(F)c3)n2)C1` (stereo not drawn), the figure is 23.5%; as for `O=C(Nc1ccc(-n2cccn2)cc1)N1CCOCC(O)C1` (stereo not drawn), 53.6%.
With `CCOCCN1CCC=C(C2c3nc[nH]c3CCN2C(C)=O)C1` (stereo not drawn), the INHIBITION was 36.6%.
As for `O=C(NCc1ccco1)N1CCCCC1c1nc(C2CC2)no1` (stereo not drawn), the figure is 16%; as for `COc1cccc2ccc(CN3CCN(c4ncccn4)CC3)nc12`, 39.8%.
The result for `CC(CN(C)Cc1cccc(-n2cccn2)c1)C(F)(F)F` (stereo not drawn) reads 17.735%; that for `Cc1noc(C)c1-c1ccc(C2CCCN2CCC(N)=O)nc1` (stereo not drawn), 30.4%.
As for `O=C(c1ccncc1)N1CCC2(CCCN(c3ncc(F)cn3)C2)C1` (stereo not drawn), the figure is 40.3%; as for `O=C(CCn1cccc1)N1CCc2[nH]nc(COc3ccccc3)c2C1`, 34.7%; as for `COc1cccc(CNc2nnc(C(C)(C)C)o2)c1OC`, 7.22%.
Turning to `CN(C)c1ncccc1CNC(=O)NCc1ccco1`, the INHIBITION stood at -36.3%.
The result for `CCn1ncc2c1CCCC2NCc1ccc(OC)c(F)c1` (stereo not drawn) reads 21.5%.
As for `Cc1nn2c(N3CCC(C(N)=O)CC3)cc(-c3ccccc3)nc2c1C`, the INHIBITION is listed as 61.3%.
In the case of `Cn1cc(NC(=O)NCc2ccoc2)ccc1=O`, the INHIBITION is given as 47.4%.
As for `O=C1Nc2ccccc2CC12CCCN2Cc1ccc(F)cc1` (stereo not drawn), the figure is -38.7%.
As for `CNS(=O)(=O)c1ccc(C(=O)NCCNc2ncccn2)cc1`, the figure is 33%; as for `COc1cc(C2SCC(=O)Nc3ccsc32)cc(OC)c1OC` (stereo not drawn), 29.4%; as for `CC(C)NC(=O)c1ccc2nnc(C3CCN(C(=O)NC(C)C)C3)n2c1` (stereo not drawn), 8.85%.
Consider `Cc1c(C(=O)NCC(C)C)nnn1-c1cccc2c1CCN(C)C2`, for which the INHIBITION came to 56.1%.
`O=C(NCCS(=O)(=O)N1CCN(c2ncccn2)CC1)c1ccccc1`: the INHIBITION is recorded as -101%.
Consider `Cc1cc(N2CCCC3(CN(C)C(=O)O3)C2)c2cc3c(cc2n1)OCO3` (stereo not drawn), for which the INHIBITION was determined as 28.6%.
The result for `Cc1ccc(S(=O)(=O)Nc2ccc(-n3cccc3C(=O)O)c(C)c2)s1` reads -3.16%; that for `O=C(NCc1cc(=O)n2c(n1)CN(CC1CC1)CCC2)c1ccsc1`, 89.2%.
As for `Cc1nc(Nc2ncccn2)cc(C2CCCN2CC(C)C)n1` (stereo not drawn), the figure is 56.3%.
The result for `CSCc1cc(F)ccc1CNC(=O)N1CCOCC1` reads 13.1%; that for `O=C(NCc1ccc(-n2cncn2)nc1)c1cnccn1`, 48.3%.
In the case of `CCOC(=O)N1CCC(n2cc3[nH]cccc-3c2=O)CC1`, the INHIBITION is given as 9.63%.
Take `CCCC(=O)NC(C(=O)OC)c1cc(F)ccc1F` (stereo not drawn): the INHIBITION stood at -14%.
Take `COCCOCC(=O)N1CCC2(CCCN(C3CCOCC3)C2=O)C1` (stereo not drawn): the INHIBITION was -7.7%.
As to `CCc1cc(N2CCN(c3ccc(Cl)cn3)CC2)n2nccc2n1`, the INHIBITION worked out at 81.2%.
As for `Cc1ccccc1CCC(=O)N1CCCC(c2cc(C(N)=O)[nH]n2)C1` (stereo not drawn), the figure is 11.9%; as for `Cc1nc(C)n(CC(=O)N2CCc3ncc(Cl)cc3C2)n1`, 8.72%.
As for `O=C(c1ccc(Cl)cc1)N1CCn2c(nn(-c3ccncc3)c2=O)C1`, the figure is 49.9%; as for `Cc1ccc(CN(CCCn2ccnc2)Cc2cnn(C)c2)s1`, 24.4%; as for `CSc1ccc(C(CNC(C)=O)N2CCc3sccc3C2)cc1` (stereo not drawn), 34.9%.
`Cc1cc(NC(=O)N(CCC#N)CCCN(C)C)ccc1F`: the INHIBITION was 52.6%.
Turning to `Cc1cccc(S(=O)(=O)NC(=O)CCc2cscn2)c1`, the INHIBITION amounted to 18.6%.
The result for `CC(C)(C)C(=O)NCc1cnn2ccccc12` reads 15.7%; that for `CCN(Cc1c(F)cccc1F)Cn1nc(C)c2c(C)onc2c1=O`, 12.7%; that for `CCOCCCNC(=O)C1(C)CCC(=O)N1c1ccccc1OC` (stereo not drawn), 32.1%.
As for `CN(C)CCN1C[C@@H]2CN(S(=O)(=O)c3ccccc3)C[C@@H]2C1=O`, the figure is 53.9%.
As for `c1nc(CCC2CCCN2)cc(N2CCCCCC2)n1` (stereo not drawn), the figure is 5.11%; as for `CC(NC(=O)NC1CCN(Cc2ccncc2)CC1)c1ccc(F)cc1` (stereo not drawn), 75.7%.
With `COc1ccccc1CN(Cc1cccs1)S(=O)(=O)N(C)C(C)C`, the INHIBITION amounted to 67.5%.
As for `Cc1ccoc1C(=O)N1CCn2cc(CN3CCCC3)nc2C1`, the figure is 28.7%.
The result for `Cc1ncsc1C(=O)NC1CCN(Cc2ccc(C(N)=O)cc2)CC1` reads -12.2%; that for `O=C1Nc2ccccc2CN(CC=Cc2ccccc2)C12CCNC2` (stereo not drawn), 35.8%.
The result for `Cc1noc(C)c1C(=O)NCc1ccc(N2CCOCC2)nc1` reads 5.03%.
On to `Cc1cc(C)c(S(N)(=O)=O)cc1C(=O)NCCN1CCC(C)CC1`, for which the INHIBITION is -7.83%.
As for `NCC1CCC2(CCN(C(=O)c3ccccn3)CC2)CO1` (stereo not drawn), the figure is 38.5%; as for `O=C(O)C1(n2cccn2)CCN(Cc2nc(-c3ccccc3)no2)CC1`, 35.9%.
On to `CC(C)(C)C(=O)N1CCC(c2nc(O)cc(-c3ccncc3)n2)CC1`, for which the INHIBITION was found to be 11.1%.
For the molecule `O=C(NCCc1noc(C2CCCC2)n1)c1cn2ccsc2n1`, the INHIBITION was 47.2%.
The result for `CCOc1ccc(N2CCCN=C2NC(=O)c2cccc(Cl)c2)cc1` reads 23.5%; that for `Cc1cc(CN2C[C@@H](N3CCN(C)CC3)[C@H]3OCCC[C@H]32)oc1C`, -30%; that for `Cc1[nH]nc(CCC(=O)N2C[C@@H]3CC[C@H]2CN(C(=O)N(C)C)C3)c1C`, 45.4%.
As for `CCCc1nc(C)c(CNc2nc(C)nc3onc(C)c23)s1`, the figure is 81.4%; as for `O=c1cc(Cn2cncn2)nc2n1CCCN(Cc1ccsc1)C2`, 12.7%.
The result for `CS(=O)(=O)N1C[C@H]2CC[C@@H](C1)N(CCC(=O)NCc1ccccc1F)C2` reads -7.02%.
With `CC(C)(C)C1CC(=O)Nc2c1cnn2Cc1ccco1` (stereo not drawn), the INHIBITION came out at -21.7%.
As to `Cc1nonc1CN(C)Cc1cnn(-c2ccc(F)cc2)c1`, the INHIBITION is listed as -23.4%.
Turning to `Cc1cccc(-c2noc(Cn3nc(C(N)=O)ccc3=O)n2)c1`, the INHIBITION worked out at 56%.
For the molecule `CCOCCC1(CNC(=O)c2ccc(C)nc2)CCCC1`, the INHIBITION turned out to be -30.6%.
As for `CC(=O)N1CCN(c2cnnc(N3CCCC3)c2)CC1`, the figure is 31.9%.
`Cn1cc2ncn(CCCOc3cccnc3)c(=O)c2n1`: the INHIBITION turned out to be 14.3%.
The result for `Cn1c(C2CC2)nc2c1CCN(Cc1nc3ccccc3s1)C2` reads 43.5%.
As for `Cc1nc(-c2cn(CCN)nn2)n(-c2ccc3c(c2)CCC3)n1`, the figure is 56.5%.
The result for `CS(=O)(=O)N1Cc2ccccc2CC2(CCN(Cc3ccncc3)C2)C1` (stereo not drawn) reads 38.3%; that for `c1ccc(-n2ccnc2)c(CNCC2CNc3ccnn3C2)c1` (stereo not drawn), 55.1%; that for `NCC1CCN(C2CCN(c3ccc(-c4ccco4)cc3)CC2)C1` (stereo not drawn), 92.8%.
`Cn1ccc(C(=O)N2CCCC(Cc3cccc4cccnc34)C2)n1` (stereo not drawn): the INHIBITION was found to be -0.371%.
The result for `CS(=O)(=O)Nc1ccc(CNC(=O)CN2CCc3ccccc32)cc1` reads 16.6%.
In the case of `CC(=O)N1CCCC(c2nccnc2-c2ccc(CO)cc2)C1` (stereo not drawn), the INHIBITION stood at 20.2%.
With `COC(=O)c1ccc(OC)c(OC23CCCN(CC2)C3)c1` (stereo not drawn), the INHIBITION is -9.76%.
Consider `CN(C)CCn1c2c(ccc1=O)CCN(Cc1cnn(C)c1)CC2`, for which the INHIBITION was -3.26%.
Take `CC(C)(NCC(=O)NC(=O)NC1CC1)c1ccc2c(c1)OCO2`: the INHIBITION amounted to 43.3%.
`Cn1c(CN2CCOC(Cn3cncn3)C2)nc2ccccc21` (stereo not drawn): the INHIBITION turned out to be -4.93%.
As for `N#Cc1ccnc(N2CCN(C(=O)NC3CCS(=O)(=O)C3)CC2)c1` (stereo not drawn), the figure is -19.9%.
For the molecule `O=C(NCCNc1cnccn1)N1CCN(c2nccs2)CC1`, the INHIBITION was determined as 29.2%.
For `Cc1nc(NCc2nnc(C)n2C)c2c(CC(C)C)csc2n1`, the INHIBITION is recorded as 46.6%.
The result for `O=C1CC(c2ccsc2)c2sc(C(=O)O)c(-c3ccc(F)cc3)c2N1` (stereo not drawn) reads -8%; that for `O=C(NC1CC1)c1ccnc(N2CCOC(c3ccc(Cl)cc3)C2)c1` (stereo not drawn), 67.7%.
The result for `c1ccc(CO[C@H]2CC[C@H]3[C@H]2OCCN3Cc2nccs2)nc1` reads 22.2%; that for `Cc1ccc(-c2ncc(C(=O)N3CCCC(CCN)C3)c(O)n2)cc1` (stereo not drawn), 53.8%.
Turning to `COCCN1CCC2(COCc3cnc(N(C)C)nc32)C1` (stereo not drawn), the INHIBITION is -6.23%.
In the case of `Cc1cc(CN(C)C(=O)NC2CCN(c3ncccn3)CC2)no1`, the INHIBITION came to 27.1%.
The result for `CCn1ccnc1CN1CCN(CC(O)c2ccc(OC)cc2)CC1` (stereo not drawn) reads 0.8%; that for `CCNS(=O)(=O)c1ccc(C)c(C(=O)N(C)Cc2ccccc2C)c1`, 67.3%.
For `CC(C)n1cnnc1CN(C)C(=O)c1ccccc1-n1cncn1`, the INHIBITION is recorded as 31.7%.
The result for `CCOCC(=O)Nc1ccc(-n2ccc(C(N)=O)n2)cc1` reads 10.8%; that for `Cc1ccc(N2CCN(C3CCc4ccccc4C3)CC2)nn1` (stereo not drawn), 53.9%.
As for `CCn1cc(CN2CCC(O)(Cn3nc(C)ccc3=O)CC2)cn1`, the figure is 6.32%; as for `c1cncc(COCC2CN(Cc3ccco3)Cc3nccn3C2)c1` (stereo not drawn), -6.39%; as for `CN(C)C(CNC(=O)c1[nH]nc(C2CC2)c1Br)C1CC1` (stereo not drawn), -4.15%.
Take `COCc1ccc(C(=O)N2CCOCC2c2ccc(C)o2)cc1` (stereo not drawn): the INHIBITION was 1.2%.
As for `Clc1ccc(CN2CCOC[C@H](Oc3cccnc3)C2)cc1`, the figure is -11.1%; as for `CCn1ccc(NC(=O)CCc2c(C)nn(C)c2C)n1`, 38.7%; as for `Cc1cc(C2CCCN2C(=O)c2csc(-c3cnn(C)c3)n2)on1` (stereo not drawn), -1.445%.
Turning to `Cc1ncccc1O[C@H]1CCN(C(=O)Cc2cccs2)CC[C@@H]1O`, the INHIBITION worked out at 42.9%.
The result for `CN(Cc1cc(=O)c(O)co1)C1CCCN(c2ccccc2)C1` (stereo not drawn) reads 7.93%; that for `O=C(CCc1cc(F)ccc1F)NS(=O)(=O)c1ccc2c(c1)OCCO2`, 42%; that for `O=C(N[C@@H]1CN(CCc2ccc(F)cc2)C[C@H]1O)c1cscn1`, 54.5%.
The result for `CC(c1ccc(S(N)(=O)=O)cc1)N(C)C(=O)c1ccccc1I` (stereo not drawn) reads -43.5%.
As for `CN(C)C(=O)c1nn(C)c2c1CN(Cc1cccs1)C2`, the figure is -6.23%.

The record behind these values is ChEMBL document CHEMBL4513216, “Probing the Open Global Health Chemical Diversity Library for Multistage-Active Starting Points for Next-Generation Antimalarials” (ACS Infect Dis, 2020).
